Assay results: the supplement of paper PMC11417369
The full ranking holds about 25,000 sequences; the median of “ln(normalized median fluorescence intensity)” is about 9.3, and the highest 2% start at about 10. The sample holds the highest values, similar sequences and a random draw of the others, so the mix is not that of the screen.

These sequences were tested on PF3D7_0420300 AP2 domain 1 (GST-tagged) (assay: gcPBM binding intensity (ln(normalized median fluorescence intensity)); higher = stronger DNA binding).
Procedure, shortened: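 The binding buffer was 1× PBS containing 1% milk, 0.2 mg/ml BSA, 0.5% salmon testes DNA and 0.03% Triton X-100. In it, GST-tagged P. falciparum DNA-binding domains expressed in E. coli were applied for 1 h to an Agilent 4 × 180k array of primer-extended double-stranded 36-bp intergenic genomic probes plus negative controls. Binding intensity, read with Alexa488 anti-GST antibody and a 488 nm scan, is the highest Masliner-normalised natural-log median intensity across replicate spots of either probe orientation.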
With “ATAAAATTTATATAAGCACACAAATATATATTTATA [CACACA_site9083]” the “gcPBM binding intensity (ln)” value was 9.29. In the case of “ACCTACATAACATACACACGCATATATATAATTTTA [CACACA_site2847]”, the “gcPBM binding intensity (ln)” value is reported as 9.64. “TATGCAAGGAACCACACACACACACGGAAATGTATA [CACACA_site6490]” was tested, and the “gcPBM binding intensity (ln)” value was 10.2. For “TATTTTAATTATAAATTTAAAAAAAAAAAGAAAAAA [CACACA_negctrl_site1674]”, the “gcPBM binding intensity (ln)” value was 9.01. For “ATTATGTGCCAATACACACACACATATATATATATA [CACACA_site468]”, the “gcPBM binding intensity (ln)” value was 9.9. “ATAATGTGTTAGGCGTGTACACAATTGTATGGTTTA [XGTACX_site2377]” was tested, and the “gcPBM binding intensity (ln)” value was 9.45. With “CCCATGCATTTTTGCACACACATATATTTATAAATA [CACACA_site6785]” the “gcPBM binding intensity (ln)” value was 9.58. For “TATTTTATACATATTTTACACACTAATATATACATA [CACACA_site7998]”, the “gcPBM binding intensity (ln)” value was 9.42. In the case of “TAATTTTTATTCAAGAGTACACAAAAGATAACTAAA [XGTACX_site4060]”, the “gcPBM binding intensity (ln)” value is reported as 9.14. For “CATACATACAGACACACACACATATTTATATTTATA [CACACA_site6172]”, the “gcPBM binding intensity (ln)” value was 9.94. For “ATATATGCATATATATGTACATATATATATATATAT [XGTACX_site7403]”, the “gcPBM binding intensity (ln)” value was 9.22. In the case of “AACATATACACGAACACACACACATATAAATAAATA [CACACA_site6380]”, the “gcPBM binding intensity (ln)” value is reported as 9.96. In the case of “ATAATTATATTTTATTCACACATCGTTATATAGTAA [CACACA_site4743]”, the “gcPBM binding intensity (ln)” value is reported as 9.31. In the case of “TTGGCATACGGACACACACACACACCCAGACATATA [CACACA_site4492]”, the “gcPBM binding intensity (ln)” value is reported as 10.2. In the case of “AAAAAAAACAGACACACACACATACACATACATACA [CACACA_site2857]”, the “gcPBM binding intensity (ln)” value is reported as 10.2. “ATAGTATACAGACACACACACACACGGATATAAATA [CACACA_site6914]” was tested, and the “gcPBM binding intensity (ln)” value was 10.3. With “ATTAAACATAAATATGCACACATATACATATATTCA [CACACA_site8850]” the “gcPBM binding intensity (ln)” value was 9.4. For “AAGAAAATATAAAATGCACACTATAAATTGTATATA [CACACA_site7928]”, the “gcPBM binding intensity (ln)” value was 9.51. In the case of “TACAGACATACATACACACATACATATATATATATA [CACACA_site1940]”, the “gcPBM binding intensity (ln)” value is reported as 9.67. “ATAAAGAAAATATGGAGTACATTTATATCCAATATA [XGTACX_site3085]” was tested, and the “gcPBM binding intensity (ln)” value was 9.17. For “ATATATATATATAACACACGCAAAAAAATTAAATAA [CACACA_site1400]”, the “gcPBM binding intensity (ln)” value was 9.69. For “AAATTCCACGAACACACACACATATAAATAAATAAA [CACACA_site6697]”, the “gcPBM binding intensity (ln)” value was 9.97. With “CCCCATATAATGAACACACACACTCCTCATAATTAA [CACACA_site628]” the “gcPBM binding intensity (ln)” value was 10.2. For “AAAAAGAAAAAAAACACACACAAATATAAATAAATA [CACACA_site1183]”, the “gcPBM binding intensity (ln)” value was 9.98. In the case of “ATAATATATATATTTTGTACACATGAAAAGGAGGAT [XGTACX_site5034]”, the “gcPBM binding intensity (ln)” value is reported as 9.52. In the case of “ACAGAAAAAAAACACACACACATAATATACATACAT [CACACA_site1932]”, the “gcPBM binding intensity (ln)” value is reported as 10.2. “AATACATACACAAATACACACACAAATACATACACA [CACACA_site8134]” was tested, and the “gcPBM binding intensity (ln)” value was 10.1. “AAAAGATAATTATGCACACACACACCCAGACACAAC [CACACA_site5428]” was tested, and the “gcPBM binding intensity (ln)” value was 10.1. In the case of “CAAATATATATTTTCTGTACAAATACAATTAATACT [XGTACX_site2694]”, the “gcPBM binding intensity (ln)” value is reported as 9.13. In the case of “TCAAAAGAAATAAAAACATGCATAAAAGTAAAAATA [TGCATGCA_site832]”, the “gcPBM binding intensity (ln)” value is reported as 9.33. In the case of “CATATATATAAATACACACACACACCCCTTATAATT [CACACA_site4064]”, the “gcPBM binding intensity (ln)” value is reported as 10.2. In the case of “AAAAAAAATACATACACACACACACCCACATATATA [CACACA_site3561]”, the “gcPBM binding intensity (ln)” value is reported as 10.1. With “CACATACAGACATACACACATACACATATACGCATA [CACACA_site1745]” the “gcPBM binding intensity (ln)” value was 9.86. In the case of “TATAAATATATATATACACACACATACACAAAAAAA [CACACA_site9191]”, the “gcPBM binding intensity (ln)” value is reported as 10.2. “TGGATATATGTAAAAATTGCAAGAAAGATAAAAGGA [CACACA_negctrl_site64]” was tested, and the “gcPBM binding intensity (ln)” value was 9.6. For “TACACGCAGAAACACACACACACACCCATATATATA [CACACA_site637]”, the “gcPBM binding intensity (ln)” value was 10.3. “TTTGTCATTTTATTATGTACTCAGCATATAGGGGGG [XGTACX_site505]” was tested, and the “gcPBM binding intensity (ln)” value was 10.5. With “AAAAAAAACACGCGCACACACACACCCACAGACACA [CACACA_site5253]” the “gcPBM binding intensity (ln)” value was 9.92. “AATATAAATGTGATTACACACAACAGATTTAAATGG [CACACA_site4802]” was tested, and the “gcPBM binding intensity (ln)” value was 9.53. For “AATATACATAACAAGGTGCAAAAAATATTGTTCATA [GTGCAC_site9499]”, the “gcPBM binding intensity (ln)” value was 9.5. In the case of AAAAAAATAACAAAAGTGCATTTTTATGAGTTATCT, the “gcPBM binding intensity (ln)” value is reported as 9.2. With “AAAAAATCACAACACACACACACACTAATAAAAAAA [CACACA_site8410]” the “gcPBM binding intensity (ln)” value was 10.2. With “ATAGAAGCTGTTGACGAAGAAAAAAAAAAAAAAAAA [CACACA_negctrl_site110]” the “gcPBM binding intensity (ln)” value was 8.56. “AATACATACAGACACACACACACATATAAATAAATA [CACACA_site7642]” was tested, and the “gcPBM binding intensity (ln)” value was 10.2. With “ATATGTAGAATAAAAAAAAAAAAAAAAAAAAAAAAT [CACACA_negctrl_site621]” the “gcPBM binding intensity (ln)” value was 9.39. For “AAAAAAAAAAGACACACACACAAAAAAAGATATATA [CACACA_site6645]”, the “gcPBM binding intensity (ln)” value was 10.2.
